The source of these data is the supplement of paper PMC6522484.

SMILES strings stand for the structures. ± gives the standard deviation of the averaged measurements.

The test system of assay [1] is DLD1. Nature of the assay: cell viability (CellTiter-Glo) relative to plate median (fraction of plate median); higher = more viable cells. Conditions: 5 µM; treatment time 24 h; reporter: 7TFP. In outline:
(§1)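 Colorectal cancer lines with stably integrated lentiviral TCF/Wnt firefly luciferase reporters received library compounds at a final 5 µM, 24 h after seeding into 384-well plates, for a 24 h exposure. Reported figures are plate-median-normalised firefly luciferase or CellTiterGlo luminescence per well. They average two independent replicates.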

The next assay deals with HCT116. The assay is described as above. Particulars: 5 µM; treatment time 24 h; reporter: TCF4/Wnt. The essentials:
as §1

Assay [2] has as its system SW480. Described as above. Conditions: 5 µM; treatment time 24 h; reporter: 7TFP. In outline: as §1
The subject of assay [3] is DLD1. Nature of the assay: TCF/Wnt firefly luciferase reporter signal relative to plate median (fraction of plate median); higher = higher Wnt reporter signal. Particulars: 5 µM; treatment time 24 h; reporter: 7TFP. The essentials:
as §1

Assay [4] concerns SW480. The description is as above. Particulars: 5 µM; treatment time 24 h; reporter: 7TFP. The essentials:
as §1

For `[O-][n+]1ccccc1[S-].[O-][n+]1ccccc1[S-].[Zn+2]`, the figures for the cell viability with DLD1 [1], in the assay on HCT116 and in the assay with SW480 [2] were 0.515 ± 0.32, 0.19 ± 0.11 and 0.628 ± 0.13, respectively. The “TCF/Wnt firefly luciferase reporter signal” value was found to be 0.216 ± 0.13 in the assay with DLD1 [3] and 0.165 ± 0.15 with SW480 [4].
For `CC(=O)O[C@H]1[C@H]2[C@@H](OC(=O)Cc3ccccc3)[C@@H](C)C[C@]2(OC(C)=O)C(=O)/C(C)=C/[C@@H]2[C@H](CC[C@@]13CO3)C2(C)C`, in that order: 1.06 ± 0.097, 1.01 ± 0.086, 1.06 ± 0.021, 1.09 ± 0.014 and 1.075 ± 0.0071.
For `COc1cc2c(c3oc4cccc(O)c4c(=O)c13)[C@@H]1C=CO[C@@H]1O2` [Sterigmatocystin], in that order: 1.1 ± 0.16, 1.17 ± 0.014, 1.08 ± 0.057, 0.845 ± 0.25 and 0.902 ± 0.077.
With `CC[C@H]1[C@@H]2C[C@H]3[C@@H]4N(C)c5ccccc5[C@]45C[C@@H]([C@@H]2[C@H]5O)N3[C@@H]1O`, the results for the cell viability in the assay on DLD1 [1], in the assay on HCT116 and in the assay on SW480 [2] were 0.898 ± 0.03, 0.899 ± 0.1 and 0.95 ± 0.023, respectively. Further, the “TCF/Wnt firefly luciferase reporter signal” value was 0.942 ± 0.0085 in the assay with DLD1 [3] and 1.05 ± 0.05 in the assay on SW480 [4].
For `N.N.[Cl][Pt][Cl]`, in that order: 1.1 ± 0.11, 1.07 ± 0.014, 1.02 ± 0.014, 0.939 ± 0.016 and 0.954 ± 0.08.
For `COc1cc([C@@H]2c3cc4c(cc3[C@H](O)[C@H]3COC(=O)[C@@H]23)OCO4)cc(OC)c1OC`, in that order: 1.04 ± 0.1, 0.774 ± 0.025, 1.22 ± 0.11, 0.819 ± 0.052 and 0.887 ± 0.057.
For `COc1ccc(/C=C/c2cc(O)cc(O)c2)cc1`, in that order: 1.05 ± 0.057, 1.01 ± 0.021, 0.982 ± 0.018, 1.25 ± 0.33 and 1.21 ± 0.099.
With `C[C@]12CC[C@H]3[C@@H](CC[C@]4(O)C[C@@H](O)CC[C@]34C=O)[C@@]1(O)CC[C@@H]2C1=CC(=O)OC1`, the figures for the cell viability in the assay on DLD1 [1], with HCT116 and in the assay with SW480 [2] were 0.579 ± 0.021, 0.502 ± 0.12 and 0.746 ± 0.046, respectively. In addition, the “TCF/Wnt firefly luciferase reporter signal” value was 0.226 ± 0.12 with DLD1 [3] and 0.58 ± 0.054 in the assay on SW480 [4].
For `CC1(C)C2C[C@@H](O)[C@]3(C)C(CC[C@@]4(C)[C@H](c5ccoc5)OC(=O)[C@H]5O[C@]543)[C@@]2(C)[C@@H](O)C[C@H]1O` (stereo not given in full), in that order: 1.02 ± 0.071, 0.963 ± 0.081, 0.989 ± 0.0057, 1.07 ± 0.18 and 0.936 ± 0.055.
The like results for `Cc1c(O)c(O)cc2c1CC=C1[C@@]2(C)CC[C@@]2(C)[C@@H]3C[C@](C)(C(=O)O)CC[C@]3(C)CC[C@]12C` were, in that order, 0.88 ± 0.082, 0.981 ± 0.069, 1.03 ± 0.045, 0.863 ± 0.073 and 0.846 ± 0.079.
The like results for `C/C=C\C(=O)O[C@@H]1C[C@H]2O[C@@H]3C=C(C)C(=O)C[C@]3(C)[C@]1(C)[C@]21CO1` [Trichothecin] were, in that order, 0.922 ± 0.018, 0.807 ± 0.025, 0.945 ± 0.023, 0.733 ± 0.1 and 0.832 ± 0.067.
For `COC(=O)[C@]1(C)CC[C@]2(C)CC[C@]3(C)C4=CC=C5C(=CC(=O)C(O)=C5C)[C@]4(C)CC[C@@]3(C)[C@@H]2C1`, the cell viability is 0.981 ± 0.0085 in the assay on DLD1 [1], 1.16 ± 0.05 in the assay on HCT116 and 1.03 ± 0.014 with SW480 [2]. The entries for the “TCF/Wnt firefly luciferase reporter signal” value in the assay on DLD1 [3] and in the assay with SW480 [4] were 1.11 ± 0.071 and 1.03 ± 0.08, respectively.
For `NCC(O)c1ccc(O)cc1` (stereo not given), in that order: 0.972 ± 0.097, 0.923 ± 0.015, 0.972 ± 0.011, 0.954 ± 0.21 and 0.943 ± 0.043.
For `CC[C@H]1CN2CC[C@H]1C[C@@H]2[C@@H](O)c1ccnc2ccc(OC)cc12`, in that order: 0.997 ± 0.0042, 1.07 ± 0.05, 1.06 ± 0.064, 1.08 ± 0.24 and 1.06 ± 0.071.
The like results for `O=c1ccc2c(O)c3ccoc3cc2o1` were, in that order, 1.005 ± 0.0071, 0.8825 ± 0.005, 1.02 ± 0.028, 0.926 ± 0.037 and 0.886 ± 0.034.
